IL1B secr inh = inhibitors of inflammasome signaling (IL-1 beta secretion). THP-1 LPS/ATP IL-1B secretion, AlphaLISA, 16 h; stronger effect = lower value. activity change, % at 57.5 µM. 4.7% of 360,000 active; in the data active means activity change below about -50%; inconclusive means mostly about -30% to -49%
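Secreted IL-1B measured by AlphaLISA bead assay after 16 h compound exposure of THP-1 cells; compounds (final up to 57.5 uM) added 1 h before LPS (250 ng/mL) and ATP (1.25 mM) stimulation; lower signal means less secretion.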
D3 ag = agonists of human D3 dopamine receptor | P35462 | D3R DiscoveRx beta-arrestin cells, luminescence, 90 min | max activation, % | 0.58% of 410,000 active | AID 652048; in the data active means max activation above about 30%
Target sequence (P35462 whole entry, looked up): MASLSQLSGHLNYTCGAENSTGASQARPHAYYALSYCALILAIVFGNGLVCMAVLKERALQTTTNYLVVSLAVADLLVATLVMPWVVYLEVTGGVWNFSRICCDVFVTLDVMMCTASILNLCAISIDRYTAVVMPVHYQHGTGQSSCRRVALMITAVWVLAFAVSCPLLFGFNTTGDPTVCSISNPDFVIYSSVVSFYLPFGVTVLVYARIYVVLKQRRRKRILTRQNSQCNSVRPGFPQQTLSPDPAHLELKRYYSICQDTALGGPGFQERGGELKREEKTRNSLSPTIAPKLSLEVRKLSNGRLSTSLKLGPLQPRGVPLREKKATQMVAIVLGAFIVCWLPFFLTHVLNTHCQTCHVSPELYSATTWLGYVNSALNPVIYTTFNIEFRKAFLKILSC
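Agonist-mode cell screen: cells plated at 1500/well and incubated overnight at 37 °C, then exposed to library compounds for 90 min at 37 °C. Detection reagent was added for 30–60 min at room temperature, and luminescence was read.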
ATXN2 expr inh = reduces ATXN2 reporter expression in HEK-293 cells | Potency, µM (series often up to 57 µM), usual class: inhibitors | 0.72% of 360,000 active | HEK-293 ATXN2-luciferase reporter, luminescence, 24 h; further: nearly all actives have a fitted effect of over 55% in size
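ATXN2-luciferase reporter cells (luciferase flanked by upstream and downstream ATXN2 gene portions) were treated 24 h at 37 °C with compounds at up to 57 uM. SteadyGlo luminescence gave expression; GF-AFC fluorescence gave viability.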
ATXN viability = cell viability loss in ATXN counter-screen; S2 cells (HEK-293 line with an ATXN2-luciferase reporter) viability, CellTiter-Fluor protease fluorescence, 24 h; Potency, µM (doses to about 56.7 µM), actives largely listed as cytotoxic; 0.49% of 400,000 active; further: nearly all actives have a fitted effect of over 40% in size
a7 integrin act = activators of alpha7 integrin expression for muscular dystrophy; alpha7betagal myoblasts, beta-gal FDG fluorescence, 48 h; Potency, µM (highest dose often 38.3 µM), hits mostly activators; 0.064% of 350,000 active; AID 624291; further: nearly all actives have a fitted effect of over 60% in size
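Alpha7betagal+/- myoblasts (passage 13) were plated 16-24 hr, then exposed to compounds (1:260 dilution of DMSO stock) for 48 hours at 37C. After MPER lysis, β-galactosidase reporter activity was read as FDG fluorescence (ex 480/em 540) after 30 minutes.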
D3 antag = blocks the human D3 dopamine receptor | P35462 | D3R cells, DiscoveRx beta-arrestin luminescence, antagonist mode; stronger effect = lower value | max response, negative = inhibition, % | 2.5% of 360,000 active; in the data active means max response below about -50%; inconclusive means no clear call, values can overlap the other calls
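Cells plated overnight at 1500 cells/well, then exposed to library compounds with dopamine controls for 90 minutes at 37 degrees C. DiscoveRx reagent added for 30–60 minutes at room temperature; luminescence read, quantitative HTS format.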
Numbers stand for hits; ! = a repeat was not active; [ ] = dose if it differs, or a comment. Compounds with a hit are over-represented: about 7% of the library has one in this group of screens. Unless noted, the call rests on the fitted dose curve; in most records, active means well fitted curve in the direction sought with a large enough effect; inconclusive means small, poorly fitted or top-dose-only effect, or another doubt; inactive means no such curve, though single readings can be large; an effect the other way counts as inactive or inconclusive.

How did Cn1c(=O)c2cc(NC(=O)CC(C)(C)C)ccc2n1-c1ccccc1F do in these assays?
IL1B secr inh: inactive; D3 ag: inactive; ATXN2 expr inh: inactive; ATXN viability: inactive; D3 antag: inactive

How did O=C(C[n+]1ccccc1)c1ccc(-c2ccccc2)cc1 do in these assays?
IL1B secr inh: inactive; D3 ag: inactive; ATXN2 expr inh: inconclusive; ATXN viability: inactive; a7 integrin act: inactive; D3 antag: inactive

How did COc1ccc(-c2nnn(CC(=O)N(c3cccc(O)c3)C(C)C(=O)NC3CCCC3)n2)cc1OC (centres undefined) do in these assays?
IL1B secr inh: inactive; D3 ag: inactive; ATXN2 expr inh: inactive; ATXN viability: inactive; a7 integrin act: inactive; D3 antag: inactive

How did COc1ccccc1[C@@]1(C)ON(c2ccccc2C(F)(F)F)C1=O do in these assays?
IL1B secr inh: -94.3; D3 ag: inactive; ATXN2 expr inh: inactive; ATXN viability: inconclusive; a7 integrin act: inactive; D3 antag: inactive

How did O=C(NCCc1nc(-c2ccccc2Cl)no1)C1CCCCC1 do in these assays?
IL1B secr inh: inactive; D3 ag: inactive; ATXN2 expr inh: inactive; ATXN viability: inactive; a7 integrin act: inactive; D3 antag: inactive

What do the screens show for `Cc1cc(C(F)(F)F)nc(NNc2nc(C)cc(C(F)(F)F)n2)n1`?
IL1B secr inh: inactive; D3 ag: inactive; ATXN viability: inactive; a7 integrin act: inactive; D3 antag: inactive

Results for COc1ccc(CNC(=O)CN2C(=O)c3ccccc3C2=O)cc1 ?
IL1B secr inh: inactive; D3 ag: inactive; ATXN viability: inactive; a7 integrin act: inactive; D3 antag: inactive

Results for CCOc1ccccc1/C=N/NC(=O)c1c(C)nc2ccc(Br)cn12 ?
IL1B secr inh: inactive; D3 ag: inactive; ATXN2 expr inh: inactive; ATXN viability: inactive; a7 integrin act: inactive; D3 antag: inactive

Results for Cc1cc(C)nc(SC2CC(=O)N(c3ccc(Cl)cc3)C2=O)n1 (centres undefined) ?
IL1B secr inh: inactive; D3 ag: inactive; ATXN2 expr inh: inactive; ATXN viability: inactive; a7 integrin act: inconclusive; D3 antag: inactive

Results for C=C(C)C1CC=C(CN2CCC(C(=O)OCC)CC2)CC1 (centres undefined) ?
IL1B secr inh: inactive; D3 ag: inactive; ATXN2 expr inh: inactive; ATXN viability: inactive; a7 integrin act: inactive; D3 antag: -61

Results for N#Cc1ccc(CSc2nnc(-c3c[nH]c4ccccc34)n2-c2ccccc2)cc1 ?
IL1B secr inh: -67.1; D3 ag: inactive; ATXN2 expr inh: inconclusive; ATXN viability: inconclusive; a7 integrin act: inactive; D3 antag: inactive

What do the screens show for `CC(=O)N1c2ccc(S(=O)(=O)NC(CC(=O)O)c3ccc(Br)cc3)cc2CC1C` (centres undefined)?
IL1B secr inh: inactive; D3 ag: inactive; ATXN2 expr inh: inactive; ATXN viability: inactive; a7 integrin act: inactive; D3 antag: inactive

Results for Cc1cc(NC(=O)c2c(F)cccc2F)n(-c2nc3ccccc3[nH]2)n1 ?
IL1B secr inh: inconclusive; D3 ag: 37.3; ATXN2 expr inh: inactive; ATXN viability: inactive; a7 integrin act: inactive; D3 antag: -96.0

Results for CNC(=S)N1CCN(c2nc(-c3ccc(Cl)cc3)cs2)CC1 ?
IL1B secr inh: -57; D3 ag: inactive; ATXN2 expr inh: inconclusive; ATXN viability: inactive; a7 integrin act: inactive; D3 antag: inactive

How did C[n+]1c2n(c3ccccc31)N=C(c1cc(C(C)(C)C)c(O)c(C(C)(C)C)c1)CS2 do in these assays?
IL1B secr inh: -100.3; D3 ag: inactive; ATXN2 expr inh: inconclusive; ATXN viability: 22.4µM; a7 integrin act: inactive; D3 antag: inactive

What do the screens show for `O[C@H]1C[C@H](c2ccccc2)N(Cc2cccs2)C[C@@H]1n1cc(-c2ccc(F)cc2)nn1`?
IL1B secr inh: -79.0; D3 ag: inactive; ATXN2 expr inh: 15.8µM; ATXN viability: 31.6µM; a7 integrin act: inactive; D3 antag: inactive

What do the screens show for `COc1ccc(OC)c(S(=O)(=O)NCCc2cn3ccsc3n2)c1`?
IL1B secr inh: inactive; D3 ag: inactive; ATXN2 expr inh: inactive; ATXN viability: inactive; a7 integrin act: inactive; D3 antag: inactive

Results for CC1(C(=O)NS(=O)(=O)Cc2cccc(Cl)c2)CCN1C(=O)Cc1cccs1 (centres undefined) ?
IL1B secr inh: inactive; D3 ag: inactive; ATXN2 expr inh: inactive; ATXN viability: inactive; D3 antag: inactive

Results for CC1(C)Cc2c(sc3nnn(Cc4ccccc4)c(=O)c23)CO1 ?
IL1B secr inh: inactive; D3 ag: inactive; ATXN2 expr inh: inactive; ATXN viability: inactive; a7 integrin act: inactive; D3 antag: inactive

Results for O=C(c1ccco1)N1CC2(CC(c3ccc(Cl)cc3)=NO2)CN1Cc1ccc(Br)cc1 (centres undefined) ?
IL1B secr inh: inactive; D3 ag: inactive; ATXN2 expr inh: inactive; ATXN viability: inconclusive; a7 integrin act: inactive; D3 antag: inactive

Results for Cc1c(C)n(CCc2ccccc2)c2ncnc(NCCCN(C)C)c12 ?
IL1B secr inh: -71.7; D3 ag: inactive; ATXN2 expr inh: inactive; ATXN viability: inactive; a7 integrin act: inactive; D3 antag: inconclusive

Results for CCOC(=O)C1(C(=O)OCC)NC(=O)CC1C (centres undefined) ?
IL1B secr inh: inactive; D3 ag: inactive; ATXN2 expr inh: inactive; ATXN viability: inactive; a7 integrin act: inactive; D3 antag: inactive

How did Cc1nccn1CC(O)Cn1c2ccccc2c2ccccc21 (centres undefined) do in these assays?
IL1B secr inh: -53; D3 ag: inactive; ATXN2 expr inh: inactive; ATXN viability: inactive; a7 integrin act: inactive; D3 antag: inactive

How did Clc1cccc(Nc2nc(-c3ccncc3)nc3ccccc23)c1 do in these assays?
IL1B secr inh: inactive; D3 ag: inactive; ATXN2 expr inh: inconclusive; ATXN viability: inconclusive; a7 integrin act: inactive; D3 antag: inactive

Results for COc1cc(/C=N/N2C(=O)c3ccccc3NC2(C)c2cccc([N+](=O)[O-])c2)cc(Br)c1O (centres undefined) ?
IL1B secr inh: inconclusive; D3 ag: inactive; ATXN2 expr inh: inactive; ATXN viability: inactive; a7 integrin act: inactive; D3 antag: inactive

What do the screens show for `Cc1cc(=O)c2cc(Cl)ccc2[nH]1`?
IL1B secr inh: inactive; D3 ag: inactive; ATXN2 expr inh: inactive; ATXN viability: inactive; a7 integrin act: inactive; D3 antag: inactive

Results for Cc1cccc(COCC(Cc2ccccc2)N2CCN(C(=O)c3cccc(Cl)c3)CCC2=O)c1 (centres undefined) ?
IL1B secr inh: -61; D3 ag: inactive; ATXN2 expr inh: inactive; ATXN viability: inconclusive; a7 integrin act: inactive; D3 antag: inactive

Results for COc1ccc(NCC(O)Cn2c(C)c(C)c3ccccc32)cc1 (centres undefined) ?
IL1B secr inh: -173; D3 ag: inactive; ATXN viability: inactive; a7 integrin act: inactive; D3 antag: inactive

Screens: PubChem BioAssay, National Center for Advancing Translational Sciences (NCATS)
